# Assay results from the supplement of paper PMC7366291.
# Structures can show the parent of a compound that is named as a salt. ± gives the standard deviation or the standard deviation of the averaged measurements.
# How the values were obtained:
# Conditions in all cases: 25 µM; exposure: 24-48 hpf
# [1] = tested on: Danio rerio Tg(wt1b:EGFP) embryo, pronephros; assay: glomerular separation, fold change vs DMSO control; higher = glomeruli further apart (abnormal)
# Procedure, shortened: (§1)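 Dechorionated Tg(wt1b:EGFP) zebrafish embryos were kept from 24 to 48 hpf at 28.5°C in HEPES-buffered E3 containing 0.003% PTU, 0.5% DMSO and 25 μM compound. The pronephroi were then imaged from the dorsal side in agarose-filled 96-well plates at 470 nm with 10 z-slices, and 16 reference points were placed by hand on maximum projections in Fiji so that a macro could calculate distances and angles. Values lying more than 2 SD from the mean of a feature were discarded. Every feature is given as a fold change against the mean of DMSO-treated embryos from the same day.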
# [2] = tested on: Danio rerio Tg(wt1b:EGFP) embryo, pronephros; assay: glomerular width (mean of left and right), fold change vs DMSO control; higher = wider glomerulus
# Procedure, shortened: as §1
# [3] = tested on: Danio rerio Tg(wt1b:EGFP) embryo, pronephros; assay: fraction of imaged embryos annotated as normal kidney; higher = less nephrotoxic; extreme values may be limits of the assay
# Procedure, shortened: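 Zebrafish embryos carrying Tg(wt1b:EGFP) were dechorionated and exposed to 25 μM compound (0.5% DMSO) between 24 and 48 hpf at 28.5°C. Their pronephroi were imaged by widefield fluorescence, and each embryo was classed by hand from maximum projections. The measure is the fraction of embryos per treatment falling in the normal-kidney category.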
# [4] = tested on: Danio rerio Tg(wt1b:EGFP) embryo, pronephros; assay: pronephric angle neck segment to proximal convoluted tubule (mean of left and right), fold change vs DMSO control; higher = larger pronephric angle
# Procedure, shortened: as §1
SMILES,glomerular separation [1],glomerular width [2],fraction of imaged embryos annotated as normal kidney [3],pronephric angle neck segment [4]
CN(C)CCN1C(=O)c2ccccc2N(C)c2ccccc21 [Dibenzepine hydrochloride],1.21 ± 0.68,1.08 ± 0.047,0.75,0.967 ± 0.086
COCC(=O)Nc1c(I)c(C(=O)NCC(O)CO)c(I)c(C(=O)N(C)CC(O)CO)c1I (centres undefined) [Iopromide],0.857 ± 0.4,1.02 ± 0.041,0.917,0.97 ± 0.023
COCCCC/C(=N\OCCN)c1ccc(C(F)(F)F)cc1 [Fluvoxamine maleate],1.05 ± 0.39,0.91 ± 0.015,1,0.996 ± 0.018
CN(C)CCCC1(c2ccc(F)cc2)OCc2cc(C#N)ccc21 (centres undefined) [Citalopram Hydrobromide],1.21 ± 0.7,0.991 ± 0.035,0.667,0.956 ± 0.032
CN(CCOc1ccc(NS(C)(=O)=O)cc1)CCc1ccc(NS(C)(=O)=O)cc1 [Dofetilide],1.35 ± 0.35,0.982 ± 0.025,0.583,1.01 ± 0.07
OC(CCN1CCCC1)(c1ccccc1)C1CCCCC1 (centres undefined) [Procyclidine hydrochloride],0.639 ± 0.26,1.1 ± 0.013,0.833,0.954 ± 0.035
CCCCN(CCCC)CCC(O)c1cc2c(Cl)cc(Cl)cc2c2cc(C(F)(F)F)ccc12 (centres undefined) [Halofantrine hydrochloride],4.43 ± 1.8,0.655 ± 0.038,0,1.32 ± 0.061
C[C@]12CC[C@@H]3c4ccc(O)cc4CC[C@H]3[C@@H]1CC[C@@H]2O [Estradiol-17 beta],3.16 ± 1.2,0.812 ± 0.069,0.167,1.29 ± 0.22
Cc1cc(=O)oc2cc(O)ccc12 [Hymecromone],0.837 ± 0.36,1 ± 0.013,0.909,0.98 ± 0.01
O=C1CN2Cc3c(ccc(Cl)c3Cl)N=C2N1 [Anagrelide],1.1 ± 0.67,0.932 ± 0.098,0.917,0.988 ± 0.027
CCCCOc1cc(C(=O)OCCN(CC)CC)ccc1N [Benoxinate hydrochloride],0.798 ± 0.38,1.07 ± 0.018,0.833,0.9693 ± 0.0068
O=C(NCC1CCCCN1)c1cc(OCC(F)(F)F)ccc1OCC(F)(F)F (centres undefined) [Flecainide acetate],0.977 ± 0.32,1.03 ± 0.022,0.75,0.961 ± 0.023
CO[C@H]1/C=C/O[C@@]2(C)Oc3c(C)c(O)c4c(O)c(c(/C=N/N5CCN(C)CC5)c(O)c4c3C2=O)NC(=O)/C(C)=C\C=C\[C@H](C)[C@H](O)[C@@H](C)[C@@H](O)[C@@H](C)[C@H](OC(C)=O)[C@@H]1C [Rifampicin],1.08 ± 0.28,1.02 ± 0.018,0.833,0.991 ± 0.022
O=C1NCN(c2ccccc2)C12CCN(CCCC(c1ccc(F)cc1)c1ccc(F)cc1)CC2 [Fluspirilen],2.89 ± 1.3,0.687 ± 0.11,0.333,1.028 ± 0.0059
Nc1ccc(S(=O)(=O)NC(=O)c2ccccc2)cc1 [Sulfabenzamide],1.2 ± 0.49,0.98 ± 0.04,0.667,1.09 ± 0.0044
CCCC(=O)Nc1ccc(OCC(O)CNC(C)C)c(C(C)=O)c1 (centres undefined) [Acebutolol hydrochloride],1.43 ± 0.56,1.06 ± 0.075,0.75,0.9596 ± 0.0066
OCCN1C[C@H](O)[C@@H](O)[C@H](O)[C@H]1CO [Miglitol],1.12 ± 0.48,0.995 ± 0.011,0.909,0.982 ± 0.0086
NCCC[C@H](N)CC(=O)N[C@H]1CNC(=O)[C@H]([C@H]2C[C@H](O)NC(N)=N2)NC(=O)/C(=C/NC(N)=O)NC(=O)[C@H](CO)NC(=O)[C@H](CO)NC1=O [Viomycin sulfate],1.23 ± 0.3,0.86 ± 0.0024,0.833,1.07 ± 0.088
CN1C(C)(C)CCCC1(C)C [Pempidine tartrate],0.75 ± 0.25,1 ± 0.032,0.833,1.02 ± 0.068
CC(=O)N[C@@H](CS)C(=O)O [Acetylcysteine],0.784 ± 0.26,1.035 ± 0.0055,0.917,1.0017 ± 0.00093
CN(C)C/C=C(/c1ccc(Br)cc1)c1cccnc1 [Zimelidine dihydrochloride monohydrate],0.758 ± 0.25,0.9778 ± 0.0056,0.75,0.971 ± 0.055
OC(CCN1CCCCC1)(c1ccccc1)C1CC2C=CC1C2 (centres undefined) [Biperiden hydrochloride],1.06 ± 0.13,1.02 ± 0.047,0.917,1.01 ± 0.022
O=P(O)(O)C(O)(Cc1cccnc1)P(=O)(O)O [Risedronic acid monohydrate],0.755 ± 0.35,1.04 ± 0.032,0.833,0.975 ± 0.027
Oc1c(I)cc(Cl)c2cccnc12 [Clioquinol],4.35 ± 1.5,0.626 ± 0.024,0,1.59 ± 0.077
COc1ccc2cc([C@H](C)C(=O)O)ccc2c1 [Naproxen],2.89 ± 1.8,0.9508 ± 0.0065,0.167,1.52 ± 0.036
CC(C(=O)O)c1ccc2c(c1)Cc1cccnc1O2 (centres undefined) [Pranoprofen],0.724 ± 0.18,0.956 ± 0.035,0.583,1.049 ± 0.01
